D2 antagonist: antagonists of human D2 dopamine receptor; hit rate 2% among 340,000; HEK293 TREx D2 cells, calcium flux, dopamine EC80; inhibition, % at 10 µM; AID 485344; P14416; in the data active means inhibition above about 30%; inactive means below that, where a call was filed; further: 0% is about no effect
Target sequence (P14416 whole entry, looked up): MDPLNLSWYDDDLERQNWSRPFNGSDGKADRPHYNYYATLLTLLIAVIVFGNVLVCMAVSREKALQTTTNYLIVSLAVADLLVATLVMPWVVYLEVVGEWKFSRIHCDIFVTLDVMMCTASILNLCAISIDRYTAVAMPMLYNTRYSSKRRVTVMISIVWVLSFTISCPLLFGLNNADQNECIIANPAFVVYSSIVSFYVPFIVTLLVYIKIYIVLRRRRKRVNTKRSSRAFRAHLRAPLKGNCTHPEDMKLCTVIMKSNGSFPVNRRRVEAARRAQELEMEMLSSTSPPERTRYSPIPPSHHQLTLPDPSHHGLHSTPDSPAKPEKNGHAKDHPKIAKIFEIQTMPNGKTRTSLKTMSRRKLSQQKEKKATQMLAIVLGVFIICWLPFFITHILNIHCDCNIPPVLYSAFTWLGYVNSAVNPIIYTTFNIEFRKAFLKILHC
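Antagonism is scored as inhibition of an EC80 dopamine-evoked calcium signal in a force-coupled, tetracycline-inducible HEK293 T-REx D2 line, with compound present 180 s before agonist.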
D2 PAM-1: human D2 receptor positive allosteric modulation; hit rate 0.23% among 360,000; DiscoveRx D2 beta-arrestin cells, luminescence, 90 min; 100% = 57 uM dopamine signal; potentiation, % (test concentration not listed); AID 624464; P14416; in the data active means potentiation above about 50%
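D2 cells co-treated with compound plus 50 nM dopamine (EC20) for 90 min at 37 deg C to detect potentiation. Beta-arrestin recruitment was read as enzyme-fragment luminescence after 1 h at ambient temperature. Full response was set by 57 uM dopamine.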
D2 PAM-2: D2 dopamine receptor (human) potentiation; HEK293 T-REx D2, calcium flux, EC20 dopamine potentiation; P14416; hit rate 0.34% among 340,000; potentiation, % at 10 µM;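 active means potentiation over 3 SD above the plate norm, cut at about 30% in these data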; further: 0% is about no effect
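Potentiation of an EC20 dopamine calcium response measured kinetically over 180 s, after a preceding 180 s compound-only read flagging agonists. Cells: inducible Hek293 Trex D2 line, 4000/well, cultured overnight at 30 C before dye loading.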
D2 ag-1: agonists of human D2 dopamine receptor (beta-arrestin); hit rate 0.084% among 360,000; activation, % (no concentration beside the values); DiscoveRx PathHunter D2 beta-arrestin, luminescence, 90 min; 100% = 57 uM dopamine signal; AID 624465; in the data active means activation above about 40%
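DiscoveRx PathHunter D2 beta-arrestin cells (2,100/well) attached overnight, then compound-stimulated 90 min at 37 C in HBSS/10 mM HEPES/0.1% Tween-20 buffer; beta-galactosidase complementation read by luminescence after 1 h at ambient temperature. Dopamine 57 uM final (EC100) as control.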
D2 ag-2: D2 dopamine receptor (human) agonism. P14416. HEK293 T-REx D2 cells, calcium flux agonist mode. activation, % at 2 µM. hit rate 0.53% among 340,000;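 active means activation over 3 SD above normal in the single-dose calcium agonist read, cut at about 30% in these data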; further: 0% is about no effect
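Tetracycline-induced HEK293 T-REx cells with force-coupled D2 receptor, plated overnight at 30 C, loaded with no-wash calcium dye. After a 10 s baseline, compound was pin-added and calcium flux read kinetically for 180 s; calcium rises flagged agonists.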
* = called active by the depositor; ? = inconclusive; . = no result given; ! = not confirmed by another sample. Sampled rows, rich in hits. Any-hit rate of the full collection: about 2.4%.

SMILES	D2 antagonist	D2 PAM-1	D2 PAM-2	D2 ag-1	D2 ag-2
CCOC(=O)Cc1csc(NC(=O)COc2ccc3ccccc3c2)n1	59*	3	-4	-1	1
COc1cccc(Cn2c(=O)n(CC3CCC(C(=O)N4CCOCC4)CC3)c(=O)c3sccc32)c1 (configuration not stated)	.	.	12	.	.
COc1ccc(Cl)cc1C(=O)O/N=C(\N)c1ccccn1	27	63*!	-2	?	0
CN(C)C(=O)c1ccc2c(c1[N+](=O)[O-])C(=O)c1ccccc1C2=O	.	68*	.	?	.
COc1cc(C(C)=O)ccc1OCC(O)CN1CCN(c2ccc(C)cc2C)CC1 (configuration not stated)	4	-14	-20	-2	-2
O=C(COC(=O)CCc1c[nH]c(=O)[nH]1)Nc1cccc(Cl)c1	35*	-6	3	-3	2
Cc1ccc(/C=C/c2onc(C)c2S(=O)(=O)N2CCC(C(=O)N3CC(C)Oc4ccccc43)CC2)cc1 (configuration not stated)	.	.	-4	.	2
CN(C)CC(O)COc1cccc(OCC(O)CN(C)C)c1 (configuration not stated)	55*	-4	-5	-3	0
CCCCn1c(C2CC(=O)N(c3ccc(OCC)cc3)C2)nc2ccccc21 (configuration not stated)	.	.	-4	.	4
COc1ccccc1N1CCN(C/C(C)=C/c2ccccc2)CC1	74*	-18	-23	-2	0
COc1ccccc1N1CCN(C(=O)c2cc3c(=O)n(Cc4ccco4)ccc3nc2C)CC1	.	.	-18	.	1
CN(CCCNC(=O)C1CCC(=O)N1Cc1ccccc1Cl)c1ccccc1 (configuration not stated)	10	-5	-5	0	0
CCCc1ccc(OCc2ccc(C(=O)N3CCSCC3)o2)cc1	39*	-6	6	8	-1

High-throughput results from PubChem.
